# Measurements reported in the supplement of paper PMC3334620.
# Over roughly 33,000 sequences, “E-score (-0.5 to 0.5)” has its median near -0.032; the highest 2% begin near 0.36. This excerpt belongs to a sample that is enriched for the highest values.
# Molecular target: T1, Sko1 (UniProt Q02100)
# T1 sequence: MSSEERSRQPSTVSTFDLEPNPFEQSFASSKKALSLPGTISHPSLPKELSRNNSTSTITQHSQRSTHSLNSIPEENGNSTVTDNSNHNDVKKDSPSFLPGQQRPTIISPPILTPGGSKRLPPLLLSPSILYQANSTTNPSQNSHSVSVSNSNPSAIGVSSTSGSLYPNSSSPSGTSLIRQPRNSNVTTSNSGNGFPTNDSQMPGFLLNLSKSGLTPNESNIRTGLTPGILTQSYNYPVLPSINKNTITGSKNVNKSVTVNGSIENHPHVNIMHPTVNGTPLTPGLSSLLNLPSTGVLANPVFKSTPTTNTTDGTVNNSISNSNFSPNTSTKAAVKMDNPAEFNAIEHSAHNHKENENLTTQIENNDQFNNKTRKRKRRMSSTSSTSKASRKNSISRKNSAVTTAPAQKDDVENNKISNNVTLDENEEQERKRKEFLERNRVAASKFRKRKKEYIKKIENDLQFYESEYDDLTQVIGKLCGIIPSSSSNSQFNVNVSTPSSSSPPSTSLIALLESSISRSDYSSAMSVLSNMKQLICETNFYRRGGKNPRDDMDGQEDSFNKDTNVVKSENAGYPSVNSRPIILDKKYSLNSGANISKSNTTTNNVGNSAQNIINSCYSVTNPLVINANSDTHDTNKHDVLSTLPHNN
# Test: PBM E-score (8-mer binding enrichment) (E-score (-0.5 to 0.5)); higher = stronger / more preferred TF binding
# Settings: protein concentration: 200 nM; construct: GST-full length
# Outline: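 Bound GST-tagged yeast transcription factors, applied at about 100-200 nM to double-stranded universal all-10-mer Agilent arrays, were detected with fluorescent anti-GST. Scans were normalised with masliner. A modified Wilcoxon-Mann-Whitney statistic, the E-score, was assigned to each ungapped eight-base word pooled with its reverse complement by the Universal PBM Analysis Suite.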
row,Sequence,PBM E-score
1,CAGTGAGA,0.0132
2,AGGCCGCC,-0.182
3,AGTCAACA,0.0814
4,AGCGTACG,0.214
5,CGTCAGGA,0.39
6,AGATGACG,0.476
7,CGGTCATC,-0.0713
8,AAACAATC,0.0366
9,ATCACTGG,0.0306
10,ACGTACCC,0.435
11,CTAACTTA,0.00938
12,ATAAAACC,-0.0531
13,CGATCGCG,0.0985
14,AGGACGTA,0.374
15,GTCTGCAC,-0.118
16,AACGACGA,0.166
17,ACTACGTG,0.415
18,CGTCAGAA,0.37
19,ACGCAATG,0.399
20,ACTACGGA,-0.036
21,ACGTGACT,0.324
22,AAGAAGTG,-0.0945
23,AATGACAC,0.258
24,GCGTAAAA,0.279

row,Sequence,PBM E-score
1,TGCGTCAA,0.377
2,TCCTAACA,0.0335
3,CAGCATGC,-0.0382
4,ACGTCGTC,0.387
5,CGCCCCAC,-0.0143
6,AACTCGAG,-0.00786
7,AGTGAGGC,0.0161
8,CACGTCCC,0.00358
9,AGGAGGTC,-0.24
10,AGGTTAAA,-0.104
11,AGTATGAC,0.376
12,CGTCACAA,0.388
13,CATGACGA,0.463
14,AGTATGCA,-0.0795
15,CGAATACC,-0.0967
16,ACGTATAC,0.463
17,ATAATAGG,0.114
18,AAAGTCTT,0.0148
19,CTAACGTA,0.374
20,CACGTATA,0.431
21,ATAATTAA,0.285
22,AACACGCC,-0.0487
23,AATCGTCT,0.0851
24,AGTCATAC,0.262

row,Sequence,PBM E-score
1,GGCATTGA,-0.104
2,ACGTCGAA,0.292
3,CTACGTAC,0.449
4,AGTCGTCG,-0.148
5,CCTTTACG,0.278
6,GGCGTACA,-0.0526
7,AATTGCGT,0.448
8,TAAAGAGA,0.0871
9,ACATCACA,0.313
10,TATGACCA,0.178
11,GCTATACC,-0.171
12,ACGTCCAC,0.314
13,CGTAACAA,0.344
14,ACACGGGT,-0.189
15,CCGTCAGC,-0.127
16,CCAATGGA,-0.215
17,GCGTATGA,0.337
18,ATCATACA,0.257
19,CTACATCA,0.375
20,ATTGCGCC,-0.0972
21,GCTACGCA,0.294
22,AATCGTCA,0.423
23,TACGTCAA,0.479
24,ATACATCG,0.196

row,Sequence,PBM E-score
1,AACGTTAG,0.176
2,CCGTAAGA,-0.0187
3,ACGAGACG,0.126
4,AGGCCTGC,-0.301
5,ATCTTGGC,-0.119
6,AGACTCAT,0.183
7,CGTTTAAA,0.277
8,CATAATAC,0.3
9,CCGATTAC,0.0359
10,AAAGGCCA,-0.118
11,ACGTAATC,0.492
12,ACTACGTA,0.484
13,CTGGTGGA,-0.185
14,ACCGGGTG,-0.224
15,CCTACGCC,-0.0487
16,CCATTACC,-0.148
17,CACGCTTA,0.116
18,CATTGAGG,-0.021
19,AGCGCTGC,-0.167
20,CCTGGCGC,-0.133
21,ATCACGTG,0.411
22,CGCTCTCA,-0.0854
23,ACGTGCCA,0.396
